Results reported in the supplement of paper PMC13380429.

Test system: Vero E6 infected with SARS-CoV-2
Experiment: inhibition of SARS-CoV-2 cytopathic effect; higher = more antiviral protection, active = above 15
Conditions: 48 h

Measured: inhibition of SARS-CoV-2 cytopathic effect

Cc1nc2ccc(NC(=O)Nc3ccnc4cccnc34)cc2o1
inactive: 1 nM 0.35% | 8.33 nM 0.06% | 100 nM 2.76% | 833.33 nM -0.56% | 10000 nM -0.97%

COc1cc(C(=O)OCCCN2CCCN(CCCOC(=O)c3cc(OC)c(OC)c(OC)c3)CC2)cc(OC)c1OC [dilazep]
inactive: 1 nM 0.92% | 8.33 nM 1.04% | 100 nM -0.17% | 833.33 nM -1.09% | 10000 nM 4.8%

C[C@H]1O[C@H](O[C@H]2[C@H](O)[C@@H](O)[C@@H](O[C@H]3[C@H](O)[C@@H](O)C(O)O[C@@H]3CO)O[C@@H]2CO)[C@H](O)[C@@H](O)[C@@H]1N[C@H]1C=C(CO)[C@@H](O)[C@H](O)[C@H]1O (stereo not given in full) [acarbose]
inactive: 1 nM 0.51% | 8.33 nM 1.35% | 100 nM -0.08% | 833.33 nM -0.03% | 10000 nM -0.32%

CCCCCCCCOc1ccccc1C(=O)Nc1ccc(C(=O)OCC[N+](C)(CC)CC)cc1 [otilonium]
inactive: 1 nM 2.76% | 8.33 nM -0.22% | 100 nM 1.35% | 833.33 nM 1.63% | 10000 nM 0.68%

COc1ccccc1N1CCN(CCCCNC(=O)c2ccc3ccccc3c2)CC1
inactive: 1 nM -1.05% | 8.33 nM 0.24% | 100 nM 1.14% | 833.33 nM -0.36% | 10000 nM -6.44%

O=C(O)P(=O)(O)O [foscarnet]
inactive: 1 nM 3.44% | 8.33 nM 3.89% | 100 nM 2.56% | 833.33 nM 0.33% | 10000 nM 0.71%

NC[C@H]1O[C@H](O[C@H]2[C@H](O)[C@@H](O[C@H]3O[C@H](CO)[C@@H](O)[C@H](N)[C@H]3O)[C@H](N)C[C@@H]2N)[C@H](O)[C@@H](O)[C@@H]1O [kanamycin]
inactive: 1 nM 1.47% | 8.33 nM 2.23% | 100 nM 2.41% | 833.33 nM 3.53% | 10000 nM -0.06%

c1ccc2c(c1)[I+]c1ccccc1-2 [diphenyleneiodonium]
inactive: 1 nM 0.63% | 8.33 nM 1.31% | 100 nM -0.64% | 833.33 nM -1.09% | 10000 nM 0.37%

C(#CCN1CCCC1)CN1CCCC1 [tremorine]
inactive: 1 nM 8.56% | 8.33 nM 4.46% | 100 nM -2.04% | 833.33 nM -3.53% | 10000 nM -1.73%

CCCc1c(OCC(O)COc2ccc3c(=O)cc(C(=O)O)oc3c2CCC)ccc(C(C)=O)c1O (stereo not given)
inactive: 1 nM 3.39% | 8.33 nM -0.15% | 100 nM 3.25% | 833.33 nM 6.19% | 10000 nM 3.02%

C[C@H]1c2cccc(O)c2C(=O)C2=C(O)[C@]3(O)C(=O)C(C(N)=O)=C(O)[C@@H](N(C)C)[C@@H]3[C@@H](O)[C@@H]21 [doxycycline]
inactive: 1 nM -1.68% | 8.33 nM -0.605% | 100 nM 0.42% | 833.33 nM 0.08% | 10000 nM -0.76%

O=C(O)C(=O)CBr [3-bromopyruvate]
inactive: 1 nM -3.69% | 8.33 nM 1.4% | 100 nM 4.96% | 833.33 nM 0.7% | 10000 nM 1.43%

Oc1ccc(Cl)c2c1CCC2 [chlorindanol]
inactive: 1 nM 1.21% | 8.33 nM -1.76% | 100 nM -1.84% | 833.33 nM -1.95% | 10000 nM 4.12%

Fc1ccc([C@@H]2CCNC[C@H]2COc2ccc3c(c2)OCO3)cc1 [paroxetine]
inactive: 1 nM -4.2% | 8.33 nM -2.01% | 100 nM -2.05% | 833.33 nM -1.89% | 10000 nM -13.1%

CC[C@H](C)C(=O)O[C@H]1C[C@H](O)C=C2C=C[C@H](C)[C@H](CC[C@@H](O)C[C@@H](O)CC(=O)O)[C@H]21
inactive: 1 nM 0.27% | 8.33 nM 3.73% | 100 nM 2.53% | 833.33 nM 6.3% | 10000 nM 1.69%

N#C/C(=C\c1ccc(O)c(O)c1)C(=O)NCc1ccccc1
inactive: 1 nM 5.06% | 8.33 nM 3.47% | 100 nM 7.47% | 833.33 nM 0.08% | 10000 nM 5.05%

CC(C)C(N)=O [isobutyramide]
inactive: 1 nM 4.35% | 8.33 nM 1.02% | 100 nM 2.22% | 833.33 nM 2.44% | 10000 nM 0.68%

CCOC(=O)c1cnc2c(cnn2CC)c1NN=C(C)C [etazolate]
inactive: 1 nM -0.85% | 8.33 nM 4.04% | 100 nM 0.13% | 833.33 nM 1.35% | 10000 nM -1.47%

N=C(N)c1cc2ccc(OC(=O)c3cccs3)cc2s1
inactive: 1 nM 1.66% | 8.33 nM 1.86% | 100 nM 2.63% | 833.33 nM -1.57% | 10000 nM 4.87%

Cc1ccc(-c2ccc(F)cc2COc2ccc(CCC(=O)O)cc2)cc1
inactive: 1 nM -2.64% | 8.33 nM 0.79% | 100 nM -1.34% | 833.33 nM 0.38% | 10000 nM -1.53%

CC(C)N(C[C@H]1O[C@@H](n2cnc3c(N)ncnc32)[C@H](O)[C@@H]1O)[C@H]1C[C@@H](CCc2nc3cc(C(C)(C)C)ccc3[nH]2)C1
inactive: 1 nM 1.37% | 8.33 nM 1.4% | 100 nM 1.55% | 833.33 nM 3.8% | 10000 nM 4.66%

NC(=O)CN1CC(O)CC1=O (stereo not given) [oxiracetam]
inactive: 1 nM 1.13% | 8.33 nM 0.12% | 100 nM 0.71% | 833.33 nM 4.22% | 10000 nM 0.29%

CNC(=O)c1cc2c(cn1)[nH]c1ccccc12
inactive: 1 nM 1.51% | 8.33 nM -0.17% | 100 nM 1.17% | 833.33 nM -0.08% | 10000 nM 1.58%

Clc1ccc(C(Cn2ccnc2)OCc2csc3c(Cl)cccc23)c(Cl)c1 (stereo not given) [sertaconazole]
inactive: 1 nM 0.24% | 8.33 nM 1.06% | 100 nM -0.32% | 833.33 nM 1.68% | 10000 nM -2.97%

NC(=O)N1c2ccccc2CC(O)c2ccccc21 (stereo not given) [licarbazepine]
inactive: 1 nM -1.75% | 8.33 nM 1.29% | 100 nM -0.88% | 833.33 nM -6.25% | 10000 nM 0.95%

CC(C)c1cc(-c2n[nH]c(=O)n2-c2ccc3c(ccn3C)c2)c(O)cc1O [ganetespib]
inactive: 1 nM -2.33% | 8.33 nM -3.79% | 100 nM -1.43% | 833.33 nM -1.16% | 10000 nM -7.9%

C#C[C@]1(O)CC[C@H]2[C@@H]3CCC4=CC(=O)CCC4=C3C=C[C@@]21CC [gestrinone]
inactive: 1 nM 1.67% | 8.33 nM 0.8% | 100 nM 4.87% | 833.33 nM 3.58% | 10000 nM 5.58%

CC(=O)OC[C@H](N)C(=O)O [O-acetyl-L-serine]
inactive: 1 nM 0.15% | 8.33 nM 1.11% | 100 nM 1.58% | 833.33 nM 1.65% | 10000 nM -0.72%

COc1cccc2c1C(=O)c1c(O)c3c(c(O)c1C2=O)C[C@@](O)(C(C)=O)C[C@@H]3O[C@H]1C[C@H](N)[C@H](O)[C@H](C)O1 [daunorubicin]
inactive: 1 nM 0.05% | 8.33 nM 0.64% | 100 nM 1.14% | 833.33 nM 4.26% | 10000 nM -16.6%

O=C(COc1ccc(Cl)cc1)N1CCN(Cc2ccc3c(c2)OCO3)CC1 [fipexide]
inactive: 1 nM -0.21% | 8.33 nM 0.95% | 100 nM 1.92% | 833.33 nM 1.62% | 10000 nM 0.49%

COc1cccc2c1C(=O)c1c(O)c3c(c(O)c1C2=O)C[C@@](O)(C(=O)CO)C[C@@H]3O[C@H]1C[C@H](N2CCO[C@H](OC)C2)[C@H](O)[C@H](C)O1 [nemorubicin]
inactive: 1 nM 1.94% | 8.33 nM -5.08% | 100 nM -8.02% | 833.33 nM -7.55% | 10000 nM -7.13%

c1ccc(COCCCc2c[nH]cn2)cc1 [proxyfan]
inactive: 1 nM -1.62% | 8.33 nM -1.11% | 100 nM -0.96% | 833.33 nM 0.04% | 10000 nM -3.35%

O=C(NCc1ccc(Oc2ccccc2)cc1)c1nc(-c2cc(Br)c(O)c(Br)c2)no1
inactive: 1 nM -1.01% | 8.33 nM -0.54% | 100 nM 0% | 833.33 nM 0.07% | 10000 nM 0.36%

CC(C)c1c2cc(-c3ccnc(N[C@H]4CC[C@H](NC5CCOCC5)CC4)n3)ccc2nn1C
inactive: 1 nM -0.19% | 8.33 nM -1.61% | 100 nM -2.09% | 833.33 nM -20.8% | 10000 nM -0.88%

CC(C)c1c(NC(=O)Nc2ccc(Cl)cc2)c(=O)n(-c2ccccc2)n1C
inactive: 1 nM 0.15% | 8.33 nM 0.39% | 100 nM 0.07% | 833.33 nM -1.16% | 10000 nM -0.11%

CNC(=O)c1c(-c2ccc(F)cc2)oc2cc(N(CCO)S(C)(=O)=O)c(C3CC3)cc12 [nesbuvir]
inactive: 1 nM 0.34% | 8.33 nM 0.12% | 100 nM 0.33% | 833.33 nM -1.14% | 10000 nM -3.08%

CCc1oc2ccccc2c1C(=O)c1cc(Br)c(O)c(Br)c1 [benzbromarone]
inactive: 1 nM -1.45% | 8.33 nM 0.69% | 100 nM -2.5% | 833.33 nM -0.89% | 10000 nM 0.48%

CC(C)C[C@H](NC(=O)OCc1ccccc1)C(=O)N[C@@H](C[C@@H]1CCNC1=O)C(O)S(=O)(=O)O (stereo not given in full) [GC376 sodium]
active: 10000 nM 70.6%
inactive: 1 nM 0.45% | 8.33 nM -0.81% | 100 nM 0.28% | 833.33 nM -0.83%

CC1=CC[C@@H](C(C)(C)O)C[C@@H]1O [sobrepin]
inactive: 1 nM -10% | 8.33 nM -11.1% | 100 nM -11.4% | 833.33 nM -13.5% | 10000 nM -10.4%
